HTT ATP protect – Huntington cell model cytoprotection by ATP luminescence; Potency, µM (titrated, usually from 56.4 µM), without a hit: cytoprotection (ATP increase), hits mostly activators; 230,000 compounds, 0.14% hits; PC12 HTT-Q103 induced, cytoprotection, ATP luminescence, 40 h; also: potency is read from the fitted curve at half-maximal effect; % of control where 0% means no effect; nearly all actives have a fitted effect of over 45% in size
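Cells were plated at 1500 per well in phenol red-free DMEM with 5% equine and 5% calf serum. Tebufenozide (100 nM final) and compounds were added, then ATPlite reagent, and luminescence was read.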
PNC inhibitor – blocks assembly of the perinucleolar compartment | AID 2417 | activity change (PNC), negative = inhibition, % at 10 µM | PC3M PTB-GFP, PNC prevalence imaging, 16 h; hits give low values | 140,000 compounds, 3.1% hits;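 active = readout at or below -70, meaning at least 70% loss of cells showing the perinucleolar compartment, a nuclear body marking cancer cells; inconclusive = readout between -30 and a set limit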;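 also: plate controls were DMSO wells for no effect and camptothecin positive control wells for full effect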
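Read-out is percentage of cells bearing a perinucleolar compartment, from automated 20x imaging of fixed, Hoechst-stained PC3M PTB-GFP cells. Cells were seeded 4 h, then exposed 16 h to compound (23 nl of library stock) in duplicate plates.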
ALDH1A1 block – blocks purified human ALDH1A1 activity; P00352; Purified ALDH1A1, NADH fluorescence, propionaldehyde substrate; Potency, µM (series often up to 75.3 µM), without a hit: at the top dose activity, negative = inhibition, actives largely listed as inhibitors; 220,000 compounds, 7.3% hits; AID 1030; active = well fitted inhibition curve with a large enough effect, not every such curve was filed as active; inconclusive = small, poorly fitted or top-dose-only effect, or another doubt; inactive = no such curve, though single readings can be large or run the other way;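 also: potency is read from the fitted curve at half-maximal effect; plate controls were no enzyme wells and a reference inhibitor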
HTT aggregate – reduces HttQ103-GFP aggregates in PC12 cells. PC12 HttQ103-GFP aggregates, Acumen cytometry, 40 h. Potency, µM (top dose mostly 46.1 µM), inactives show at the top dose activity change, negative = inhibition, hits mostly inhibitors. 220,000 compounds, 1.1% hits. AID 1688; also: potency is read from the fitted curve at half-maximal effect; % is scaled to controls: 0 for no effect and ±100 for the full control effect; nearly all actives have a fitted effect of over 60% in size
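Steps: seed 1500 PC12 HTTQ103-GFP cells/well; add tebufenozide, 100 nM final; add compound titration; add ATPLite reagent; quantify GFP aggregates by laser scanning cytometry.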
RGS12 GoLoco inh – inhibitors of human Gai1-RGS12 GoLoco interaction (red fluorophore); Potency, µM (doses to about 61.6 µM), for inactives: at the top dose activity, negative = inhibition, hits mostly inhibitors; 230,000 compounds, 0.44% hits; Gai1:RGS12 GoLoco peptide FP, rhodamine, 10 min; P63096; active = well fitted inhibition curve with a large enough effect, not every such curve was filed as active; inactive = no such curve, though single readings can be large or run the other way; also: potency is read from the fitted curve at half-maximal effect; % is scaled to controls: 0 for no effect and ±100 for the full control effect; nearly all actives have a fitted effect of over 30% in size
Target sequence (P63096 whole entry, looked up): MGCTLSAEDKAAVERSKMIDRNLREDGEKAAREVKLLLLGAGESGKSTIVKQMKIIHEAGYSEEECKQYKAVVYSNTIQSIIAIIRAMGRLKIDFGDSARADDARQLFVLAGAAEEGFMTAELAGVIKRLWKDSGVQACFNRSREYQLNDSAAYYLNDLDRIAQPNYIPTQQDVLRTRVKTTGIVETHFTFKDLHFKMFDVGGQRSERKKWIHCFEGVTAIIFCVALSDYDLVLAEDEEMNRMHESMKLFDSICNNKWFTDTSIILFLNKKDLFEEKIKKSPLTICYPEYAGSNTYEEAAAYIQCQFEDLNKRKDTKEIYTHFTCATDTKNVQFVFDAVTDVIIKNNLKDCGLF
HPGD inh – blocks human HPGD enzyme activity; purified HPGD, NADH fluorescence kinetic, PGE2 substrate; Potency, µM, for the others: top-dose activity change, negative = inhibition, usual class: inhibitors; AID 894; 150,000 compounds, 4.3% hits; active = well fitted inhibition curve with a large enough effect, not every such curve was filed as active; inconclusive = small, poorly fitted or top-dose-only effect, or another doubt; inactive = no such curve, though single readings can be large or run the other way; also: potency is read from the fitted curve at half-maximal effect; % is scaled to controls: 0 for no effect and ±100 for the full control effect
Target sequence (P15428 whole entry, looked up): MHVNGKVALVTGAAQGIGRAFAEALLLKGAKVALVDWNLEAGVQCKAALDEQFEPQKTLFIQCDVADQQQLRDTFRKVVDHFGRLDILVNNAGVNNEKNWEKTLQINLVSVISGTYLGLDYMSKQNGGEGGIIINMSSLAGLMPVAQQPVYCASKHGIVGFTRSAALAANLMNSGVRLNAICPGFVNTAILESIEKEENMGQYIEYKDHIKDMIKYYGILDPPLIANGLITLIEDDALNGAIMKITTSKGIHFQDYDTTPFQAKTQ
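NADH formation kinetics: reaction with 30 uM PGE2 and 1 mM NAD+ (final), 20 nM enzyme, Tris-HCl pH 8 with Tween 20, after 15 min compound preincubation at room temperature. Fluorescence change, last versus first of five reads.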
Active calls of the source: *; i = inactive; ? = inconclusive; . = no result shown; [ ] = another dose, or the depositor's remark. Rows were chosen to be rich in hits. Some 11% of all compounds tested hit in one or more screens of this group. Unless noted, calls follow the shape of the dose curve; as a rule, active = well fitted curve in the direction sought with a large enough effect; inconclusive = small, poorly fitted or top-dose-only effect, or another doubt; inactive = no such curve, though single readings can be large; an effect the other way counts as inactive or inconclusive.

SMILES	HTT ATP protect	PNC inhibitor	ALDH1A1 block	HTT aggregate	RGS12 GoLoco inh	HPGD inh
CCOC(=O)C1=C(O)c2ccccc2C(=O)/C1=C\c1ccc(CC)cc1	-25.8%[10 µM]	-16.4	18.9µM*	13.5%	i	0.891µM*
N=C1/C(=C\c2ccc(-c3cccc(Cl)c3)o2)C(=O)N=C2SC=C(c3ccccc3)N12	-8.9%[10 µM]	?	?	12.1%	137.4%	14.1µM*
COc1c(O)c(O)cc2c1oc1c3cc(C)ccc3oc(=O)c21	-40.8%	.	-8.2%	.	-16.6%	14.1µM*
Cc1ccc(S(=O)(=O)N(CC(=O)NC2CCCC2)c2cccc(C)c2)cc1	.	5.4	?	-11.1%	-2.1%	-15.5%
CCOC(=O)c1c(NC(=O)C[n+]2ccc(Cc3ccccc3)cc2)sc(C)c1C	-38.0%	.	0.708µM*	-30.6%	5.7%	.
CCc1cc2c3c(c1)C(C)CC(C)(C)N3C(=O)C2=O (stereo not given)	42.6%[10 µM]	59.4	0.316µM*	?	-2.6%	-11.3%
CN1CCN(c2ncnc3ccc(-c4ccoc4)cc23)CC1	-30.3%	.	?	.	5.9%	.
CC(C)CCCNc1nc(N2CCOCC2)nc(N2CCOCC2)n1	3.2%[10 µM]	45.3	-0.1%	2.8%	8.6%	-3.3%
O=C(NNC(=S)Nc1ccccc1)c1ccc2ncccc2c1	.	.	22.4µM*	19.4%	1.0%	.
Cc1cc(C)c(C#N)c(Sc2ccccc2N)n1	-1.2%	.	25.1µM*	-13.1%	-6.3%	.
CNc1ncnc2ccc(-c3ccccc3C#N)cc12	-37.0%	.	?	.	-0.5%	.
Cc1ccc2c(c1)cc(CN(C(=O)N1CCOCC1)C1CCCC1)c1nnnn12	-9.3%[10 µM]	.	1.8%	-1.9%[9.22 µM]	7.1%	.
O=C(CSc1nnc(-c2ccco2)n1Cc1ccccc1)OC1CCCCC1	12.9%	-26.9	?	31.6µM*	2.1%	25.1µM*
COC(=O)N1CCC2(CC1)CN(c1ccccn1)C2	-21.2%	.	?	.	7.5%	-0.2%
CC(C)n1c(SCCCc2ccccc2)nc2c1c(=O)[nH]c(=O)n2C	3.1%	-24.5	?	-18.0%	6.7%	20µM*
COc1c(Cl)cnn(-c2ccc(Cl)c(Cl)c2)c1=O	21.2%[10 µM]	.	-2.7%	-7.3%	-4.4%	.
CC(=O)Oc1cccc(N2C(=O)c3ccccc3C2=O)c1	6.4%[10 µM]	-85.0*	-14.5%	-0.7%	4.2%	-7.4%
Oc1ccc[n+](CCCCC[n+]2cccc(O)c2)c1	13.8%[10 µM]	.	.	-17.4%[9.22 µM]	-4.1%	.
COc1cc2oc(=O)cc(-c3cccc(-c4ccc(C(C)=O)cc4)c3)c2c(OC)c1OC	-169.9%	.	?	.	10.4%	-12.9%
CCCCNC(=S)N1CCN(Cc2ccc3c(c2)OCO3)CC1	-18.0%	.	?	6.7%	-17.3%	.
Cc1ccc(NC(=O)COC(=O)c2cccc(N3C(=O)c4ccccc4C3=O)c2)cc1	26.7%[10 µM]	.	.	1.8%[9.22 µM]	-3.7%	.
COc1ccc(Cl)cc1C(=O)CSc1nnnn1C1CCCCC1	3.9%[10 µM]	?	5.01µM*	-20.3%	8.8%	-25.7%
Cc1ccc(N2C(=O)CS/C2=C(\C(Cl)=C(Cl)Cl)[N+](=O)[O-])cc1	1.6%[10 µM]	18.4	20µM*	?	240.7%	-1.9%
O=C(Nc1cnn(Cc2ccc(Cl)cc2)c1)c1ccc([N+](=O)[O-])cc1	2.1%	?	5.2%	2.5%	0.0%	-13.2%
O=C(Nc1cccc(F)c1)c1ccccc1-c1ccccc1	3.5%[10 µM]	-103.2*	-11.3%	?	.	.
SMILES	HTT ATP protect	PNC inhibitor	ALDH1A1 block	HTT aggregate	RGS12 GoLoco inh	HPGD inh
CC(=O)C1=C(O)C(=O)N(c2ccc(S(N)(=O)=O)cc2)C1c1cccc([N+](=O)[O-])c1 (stereo not given)	4.4%[10 µM]	.	1.9%	0.0%[9.22 µM]	-7.4%	.
CCC(C)C(=O)Nc1ccc(OC)cc1OC (stereo not given)	12.8%	-20.1	7.9%	-5.2%	6.0%	0.0%
CC(O)c1n(C)c(Cl)c[n+]1C (stereo not given)	-14.1%	?	6.4%	9.7%	12.6µM*	2.8%
Cc1ccc(-c2cc(C(=O)N/N=C/c3cccnc3)n[nH]2)o1	.	-106.2*	-6.3%	-1.3%	13.6%	0.0%
CCN(Cc1ccccc1)c1ccc(/C=C(\C#N)c2ccccn2)cc1	-6.9%[10 µM]	?	14.1µM*	5.5%	.	.
CCCCCCCCCCCCCCCC[n+]1cccc(C(=O)N(CC)CC)c1	-99.0%[10 µM]	?	?	?	9.0%	0.5%
Oc1sc(C=Nc2ccccc2)c2ccccc12	-4.0%[10 µM]	26.2	22.4µM*	9.8%	-4.5%	-24.4%
CCOC(=O)C1C(=O)C=C(c2ccc([N+](=O)[O-])cc2)CC1c1ccccc1 (stereo not given)	-2.7%[10 µM]	-18.3	?	3.1%	-5.6%	?
CC(C)c1ccc(O)c(O)c(=O)c1 (tested in a mixture with another compound)	12.0%[10 µM]	.	-5.4%[13.5 µM]	.	6.0%[14.2 µM]	-8.2%
Cc1ccc(-n2nnnc2SCC(=O)NC2CCCc3ccccc32)cc1 (stereo not given)	5.0%[10 µM]	-12.5	7.94µM*	-13.6%	21.9%	-21.8%
Cc1n[nH]c(=S)n(/N=C/c2cccc([N+](=O)[O-])c2)c1=O	24.4%[10 µM]	.	?	5.0%[9.22 µM]	2.0%	.
COc1nc(-c2ccccc2)c2c(c1C#N)CC(C)(C)OC2	-20.5%	36.6	?	4.4%	-4.6%	-6.9%
CCC(=O)N1CCc2cc(S(=O)(=O)CCC(=O)Nc3ccc(C)cn3)ccc21	15.6%	.	2.3%	7.1%	5.1%	.
CCOC(=O)C1=C(C)C(c2ccccc2O)NC(=O)N1 (stereo not given)	31.1%	-3.2	-2.0%	?	4.0%	-8.3%
COc1ccccc1-c1cc(Nc2ccn[nH]2)ncn1	-122.5%	.	?	.	14.8%	.
COc1ccc(NC(=O)C(CC(C)C)NC(=O)C2CCC(C)CC2)c(OC)c1 (stereo not given)	-29.2%	.	-1.9%	-15.7%	18.4%	.
Cc1cc(-c2nnc(CCC(=O)N(C)Cc3cccc4ccccc34)o2)no1	9.8%[10 µM]	.	13.9%	3.6%[9.22 µM]	19.8%	.
CCOC(=O)c1c(-c2cccc3ccccc23)csc1NC(=O)C1C2CCC(O2)C1C(=O)O (stereo not given)	-16.6%[10 µM]	-4.0	2.8%	5.4%	-5.0%	-10.8%
N#Cc1cn(CC(=O)N2CCCc3ccccc32)c2ccccc12	15.1%[10 µM]	65.9	-8.0%	-15.9%	-3.4%	-19.7%
CCNCC(=O)N1c2ccccc2CCc2ccc(NC(C)=O)cc21	2.9%[10 µM]	-105.0*	-2.6%	13.8%	-3.8%	-10.8%
COc1ccc(-c2ccc(SCC(=O)c3ccccc3)nn2)cc1OC	-22.0%	.	25.1µM*	3.6%	13.6%	.
